Activity calls are given as the source filed them.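 Rule for the calls: active = visual image review flags a hit and inhibition of aggregation exceeds 20%; inconclusive = visual hit but inhibition at or below 20%; inactive = no hit on visual image review.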
assay: reduction of polyQ htt aggregates in cells – imaging, exon1htt(103Q)mCFP cells, high-content imaging, primary screen (AID 483); details: exon1htt(103Q)mCFP cell line, aggregate imaging, at 2 µM; inhibition of aggregation: stronger effect = higher value; nuclei count: measured here: cell count, toxicity;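 note: compound exposure lasted 3 days before fixation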;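 for nuclei count: percent of the per-plate median nuclei count of sample wells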

Row | SMILES | inhibition of aggregation | nuclei count [%]
1 | CCN1CCN(C(CNC(=O)c2ccc3c(c2)OCO3)c2cccnc2)CC1 (stereo not given) | 0.6% (inactive) | 98
2 | Cc1cccnc1-n1c(CCN2C(=O)c3ccccc3C2=O)nc2ccccc2c1=O | 12.7% (inactive) | 84.4
3 | COc1cc2c(N3CCOCC3)cc(O)c(CC(=O)Nc3ccccc3)c2cc1OC | 0.7% (inactive) | 107
4 | Cc1ccc(-c2nc3cc(NC(=O)C(C)C)ccc3o2)cc1C | -7.4% (inactive) | 99.3
5 | Cc1ccc(-c2nnc(N3CCN(C(=O)CN4C(=O)c5ccccc5C4=O)CC3)c3ccccc23)cc1 | -15.9% (inactive) | 109
6 | Cc1cccc(OCC(=O)N(Cc2cccs2)C2CCS(=O)(=O)C2)c1C (stereo not given) | 0.4% (inactive) | 88.1
7 | CCN(CC)C(=O)Cn1c(=O)n(Cc2ccccc2Cl)c2c1c(=O)n(C)c(=O)n2C | 21.9% (inactive) | 94.3
8 | CCOc1ccccc1NC(=O)CCSc1nc2n[nH]c(C)c2c(=N)n1-c1ccccc1Cl | -22.3% (inactive) | 77.9
9 | COc1ccc(N2C(=O)CCC(C(=O)N3CCCCC3)C2c2ccc(OC)c(OC)c2)cc1 (stereo not given) | 21.6% (inactive) | 96.5
10 | COCCNC(=O)C(c1ccc(O)cc1)N(Cc1ccco1)C(=O)CCC(=O)Nc1nccs1 (stereo not given) | 0.1% (inactive) | 102
11 | C=CCN1C(=O)C2(/C(=C(\O)c3ccc4c(c3)OCCO4)C(=O)C(=O)N2CCCOC)c2ccccc21 (stereo not given) | 0.7% (inactive) | 104
12 | COc1cc2[nH]c(=O)c(C(=O)NCCCN3CCCCC3)c(O)c2cc1OC | 6.2% (inactive) | 98.3
13 | CCc1[nH]nc2c1C1(CCN(C(=O)OCc3ccccc3)CC1)C(C#N)=C(N)O2 | 12.7% (inactive) | 114
14 | O=C(Nc1cccc2ccccc12)N1CCN(c2ccccc2)CC1 | 26.6% (inactive) | 94.9
15 | CC(=O)N1CCC(N(C(=O)Nc2ccc(C)c(C)c2)C2CCCC2)CC1 | -11.9% (inactive) | 52.8
16 | O=C1CCCc2nc(N3CCCCC3)sc21 | -20.4% (inactive) | 108
17 | C=CCOc1ccc(C2/C(=C(\O)c3c(C)[nH]c(C(=O)OC)c3C)C(=O)C(=O)N2CCN(C)C)cc1 (stereo not given) | -6.9% (inactive) | 99.7
18 | Cc1cc(NC(=O)c2cccc(S(=O)(=O)N3CC(c4ccccc4)CC3=O)c2)no1 (stereo not given) | 2.3% (inactive) | 107
19 | CCN(CCCNC(=O)CC1Oc2ccc(C)cc2NC1=O)Cc1ccccc1 (stereo not given) | 30.8% (inactive) | 102
20 | CN1CCc2nc(SCCOc3ccccc3)c(C#N)cc2C1 | 0% (inactive) | 93.7

Row | SMILES | inhibition of aggregation | nuclei count [%]
21 | COc1ccc(S(=O)(=O)N2CCC(C(=O)Nc3c(F)cccc3F)CC2)cc1 | 7% (inactive) | 108
22 | Cc1nc2ccc(NC(=O)NCc3ccco3)cc2s1 | 21.2% (inactive) | 100
23 | CCNc1ccc(C(=O)OCC)cc1NC(=O)c1cc(S(=O)(=O)N2CCOCC2)ccc1C | 31.2% (inactive) | 93.3
24 | CC1CCN(c2nc3c(c(=O)n(C)c(=O)n3C)n2Cc2ccccc2)CC1 | -14.9% (inactive) | 83.4
25 | O=C(Oc1cc2oc(=O)c3c(c2cc1Cl)CCCC3)c1ccco1 | -4.9% (inactive) | 101
26 | CCOC(=O)CNC(=O)CSc1nc(N)cc(N)n1 | -0.1% (inactive) | 106
27 | CCCC(=O)C1=C(N(C)c2ccccc2)CC(C)(C)C(C(=O)OC)C1=O (stereo not given) | 3.6% (inactive) | 92.5
28 | CCOC(=O)c1ccc(N2C(=O)CC(N(C)CCc3ccc(OC)c(OC)c3)C2=O)cc1 (stereo not given) | 2.9% (inactive) | 94.2
29 | COc1ccc(C2=NOC(C(=O)NC3CCCCC3)C2)cc1OC (stereo not given) | 1.9% (inactive) | 104
30 | CCOC(=O)c1cc(CC)sc1NC(=O)CCC(=O)O | 3% (inactive) | 99.8
31 | O=C(C1CCN(c2nnc(-n3cccc3)s2)CC1)N1CCOCC1 | 6.4% (inactive) | 123
32 | Cn1cc(Br)c(C(=O)NC2CCCCC2)n1 | -0.3% (inactive) | 105
33 | CC1NC2(C(=O)N(Cc3ccccc3)c3ccccc32)C2C(=O)N(c3ccccc3)C(=O)C12 (stereo not given) | 2.9% (inactive) | 113
34 | O=C1CC(N2CCN(C3CCc4ccccc4C3)CC2)C(=O)N1c1ccccc1 (stereo not given) | 0.8% (inactive) | 88.6
35 | CCCOc1cccc(C(=O)Nc2cc(NC(=O)c3ccco3)ccc2OC)c1 | 2.3% (inactive) | 101
36 | Cn1c(SCC(=O)Nc2ccc3c(c2)OCO3)nnc1-c1cnccn1 | 3.7% (inactive) | 94.2
37 | CC1CCN(S(=O)(=O)c2cccc(C(=O)Nc3ccccn3)c2)CC1 | 26.3% (inactive) | 78
38 | CC(=O)Nc1ccc(N=Cc2nc(-c3ccc(C)cc3)oc2O)cc1 | -4% (inactive) | 119
39 | CN(C(=O)C1CCCO1)c1nnc(-c2ccncc2)s1 (stereo not given) | 4.6% (inactive) | 103
40 | CCOC(=O)c1[nH]c(C)c(C(=O)NC)c1C | 0.2% (inactive) | 105
